Each structure is given as a SMILES string. Measured potencies and affinities stand elsewhere. Activity calls are given as the source filed them.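 How the source made its calls: active means viability loss whose fitted half-maximal concentration is at most twice the top valid tested dose; inconclusive means flat curve with 30 to 70% loss, or poor fit; inactive means the rest.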

This test is described as follows: HepG2 cell cytotoxicity, dose response, cytotoxicity control, ATP luminescence, cherry-pick, set 6 (AID 1053125).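 Further: negative values mean loss of viability signal.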 The conditions noted are these: HepG2 viability, ATP luminescence (CellTiter-Glo), 72 h; series mostly up to 26 µM.
Consider `O=C(C1=NN(c2ccccc2)C2C(=O)N(c3ccccc3)C(=O)C12)c1ccccc1` (configuration not stated), for which the compound was called inactive.
To `COc1cccc(N2CCN(C(=O)C3CCCN(S(=O)(=O)c4cnc[nH]4)C3)CC2)c1` (configuration not stated) belongs “inactive”; to `Cc1ccc(-n2c(C)cc(/C=N/NC(=O)Cn3c4ccccc4c(=O)c4ccccc43)c2C)cc1`, “inactive”; to `O=C(O)c1ccc(N2N=C(c3ccccc3)CC2c2ccccc2)cc1` (configuration not stated), “inactive”.
To `CSc1ccc(Cn2c(C)c(C(=O)NCc3cccc(Cl)c3)sc2=O)cc1` belongs “inactive”.
Then `CC1=C(C(=O)N2CCN(c3cc(C)ccc3C)CC2)C2(CCCCC2)OC1=O`, with “inactive”; and `O=C(NCc1ccc(F)cc1)C1CCCN1C(=O)Nc1cccc(F)c1` (configuration not stated), with “inactive”; and `CCOC(=O)c1cc2c(=O)n3ccccc3nc2n(Cc2ccc(Cl)cc2)c1=N`, with “inactive”.
On to `CCN(CC)CCN1C2=C(C(=O)CC(C)(C)C2)C(c2cccc(F)c2)C2=C1CC(C)(C)CC2=O`, for which the call was inactive.
For `S=c1[nH]c2ccc(Cc3ccc4[nH]c(=S)[nH]c4c3)cc2[nH]1`, the call was inactive.
Then `CCC(C)n1c(=N)c(C#N)cc2c(=O)n3cccc(C)c3nc21` (configuration not stated), with “inactive”; and `COCc1cc(C)nc(SCC(=O)Oc2ccc(Cl)cc2)c1C#N`, with “inactive”; and `Cn1cnc(S(=O)(=O)Nc2ccc(OC(F)(F)F)cc2)c1`, with “inactive”.
To `Cc1nc2ccc(S(=O)(=O)Nc3ccc(-c4nc5cccnc5s4)cc3)cc2s1` belongs “inactive”; to `Cc1cc(-n2c(=O)c(C#N)cc3c(=O)n4ccccc4nc32)no1`, “inactive”.
Then `Cc1ccc(O)c(NC(=S)NC(=O)COc2ccc(Br)cc2)c1`, with “inactive”.
As for `COc1ccc(Br)c(Cn2c(C)c(C(=O)NCc3ccc4c(c3)OCCO4)sc2=O)c1`, the result was inactive.
